“And” between values parts separate entries of the source, which are not always exact repeats. Equal values may be shown once. Records with an inconclusive call do not appear. Where a call stands in place of a potency, no number is given. A structure can be active in one record and inactive in another. The source made the active and inactive calls. The call rests on the fitted dose curve; in most records, active means well fitted curve in the direction sought with a large enough effect in the repeat runs; inconclusive means weak or mixed curves; inactive means no such curve, though single readings can be large; an effect the other way counts as inactive or inconclusive.

Sequence of Nuclear receptor subfamily 1 group I member 2 (Homo sapiens) (O75469 whole entry, looked up): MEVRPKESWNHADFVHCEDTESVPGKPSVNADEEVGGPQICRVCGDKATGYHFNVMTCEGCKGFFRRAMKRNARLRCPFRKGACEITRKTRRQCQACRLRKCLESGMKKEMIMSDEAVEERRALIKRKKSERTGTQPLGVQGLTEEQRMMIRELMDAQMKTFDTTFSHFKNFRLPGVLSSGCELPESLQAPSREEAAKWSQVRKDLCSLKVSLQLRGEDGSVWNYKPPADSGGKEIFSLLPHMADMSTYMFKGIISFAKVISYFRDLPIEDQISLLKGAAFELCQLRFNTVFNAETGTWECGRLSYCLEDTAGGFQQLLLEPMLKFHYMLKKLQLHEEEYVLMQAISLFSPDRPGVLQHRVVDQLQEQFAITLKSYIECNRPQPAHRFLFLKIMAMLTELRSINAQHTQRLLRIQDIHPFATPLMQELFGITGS

System in one experiment: not listed separately
The experiment can be described thus: Caspase-3/7 induction in CHO-K1 cells by small molecules, qHTS assay (AID 1346980). Further: nearly all actives have a fitted effect of over 15% in size. Conditions: CHO-K1 caspase-3/7 induction, Caspase-Glo luminescence, 17 h; series mostly up to 92.4 µM. The procedure, abridged: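 Wild-type CHO-K1 cells exposed to compounds for 17hr at 37 C, 5% CO2. Caspase-3/7 activity then measured by Caspase-Glo 3/7 luminescence after 30min at room temperature.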
Background: Quantitative high-throughput screening tests each substance at several concentrations.
In the case of `c1ccc2c(c1)[nH]c1ccccc12`, the Potency result was “inactive”.
Turning to `Cc1ccc2c(c1)C(=O)OC2=O`, the Potency result was “inactive”.
Turning to `CNC[C@H](O)c1ccc(O)c(O)c1`, the Potency result was “inactive”.
With `FC(F)(F)C(Cl)Br` (stereo not given), the Potency entry was “inactive”.
The same measure, in the same setting: under `COCCOCCOCCO` stands “inactive”.
The same measure, in the same setting: then `CCCCCCCC/C=C\CCCCCCCC(=O)O`, with “inactive”; and `C=CCOC(=O)C(=C)C`, with “inactive”.
`C=CN1CCCC1=O`: the Potency result was “inactive”.
Regarding `CC1=CC(C)(C)Nc2ccccc21`, the Potency entry is “inactive”.
As to `CCCCCCCCCCCCCO`, the Potency result is “inactive”.
On to `CCCN1C=CN(C)C1`, for which the Potency entry was “inactive”.
For `CC1(C)O[C@@H]2C[C@H]3[C@@H]4C[C@H](F)C5=CC(=O)C=C[C@]5(C)[C@@]4(F)[C@@H](O)C[C@]3(C)[C@]2(C(=O)CO)O1`, the Potency result is “inactive”.
Take `c1ccc2ncccc2c1`: the Potency entry is “inactive”.
Regarding `CCC(Cc1c(I)cc(I)c(N)c1I)C(=O)O` (stereo not given), the Potency result is “inactive”.
Regarding `OCCNCCO`, the Potency result was “inactive”.
In the case of `C1COCCN1`, the Potency entry is “inactive”.
For `NCCS(=O)(=O)O`, the Potency result is “inactive”.
Turning to `COc1ccc(C(=O)c2ccccc2O)c(O)c1`, the Potency result is “inactive”.
On to `CC(=O)Nc1ccc2c(c1)Cc1cc(NC(C)=O)ccc1-2`, for which the Potency entry was “inactive”.
On to `C[C@]12C=CC(=O)C=C1CC[C@H]1[C@@H]3C[C@@H](O)[C@](O)(C(=O)CO)[C@@]3(C)C[C@H](O)[C@@]12F`, for which the Potency result is “inactive”.
Turning to `Cc1ccc(C(C)(C)C)cc1`, the Potency entry is “inactive”.
Consider `CCC/C=C/C=O`, for which the Potency result was “inactive”.
`C/C=C/C(=O)N(CC)c1ccccc1C`: the Potency result is “inactive”.
For the molecule `Brc1nc2ccccc2s1`, the Potency result is “inactive”.
In the case of `[Na+]`, the Potency entry was “inactive”.
Still for that read-out and setting: under `CCO[Si](CCCNC(N)=O)(OCC)OCC` stands “inactive”.
As to `Cc1cccc(Nc2ccccc2C(=O)O)c1C`, the Potency entry was “inactive”.
Same read-out and setting: then `NC[C@H](O)c1ccc(O)c(O)c1`, with “inactive”; and `O=[Se](O)O`, with “inactive”.
On the same count and under the same terms, under `NCCOCCO` stands “inactive”.
As to `C=CC(=O)OCCCC`, the Potency entry is “inactive”.
On the same count and under the same terms, then `CCCCCCOCCOCCO`, with “inactive”; and `CC(=O)Oc1c(C)c(C)c2c(c1C)CC[C@@](C)(CCC[C@H](C)CCC[C@H](C)CCCC(C)C)O2`, with “inactive”.
On the same count and under the same terms, under `c1ccc2c(c1)ccc1cc3c(ccc4ccccc43)cc12` stands “inactive”; under `Nc1ccc(O)c(N)c1`, “inactive”.
For `CCCCCCCCCCCCO`, the Potency entry is “inactive”.
In the case of `CC(C)[N+](C)(CCOC(=O)C1c2ccccc2Oc2ccccc21)C(C)C`, the Potency result was “inactive”.
`C=CCCCCCCCCCC`: the Potency entry is “inactive”.
`C[N+](C)(C)CCO`: the Potency entry was “inactive”.

System in another experiment: not listed separately
The experiment is described as follows: Caspase-3/7 induction in HepG2 cells by small molecules, qHTS cell viability counter screen (AID 1346981). Further: nearly all actives have a fitted effect of over 30% in size. Further: potency means the concentration at half of the fitted maximal effect. The conditions noted are these: CellTiter-Fluor fluorescence, 17 h; series mostly up to 92.4 µM. The procedure, abridged: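 The parent HepG2 line is plated at 2,000 cells per well and rested 5 hr before compound pinning from DMSO stocks. Following a 16-hr treatment at 37 C, a fluorogenic live-cell substrate (CellTiter-Fluor) reports viability after 1 hr.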
In the case of `c1ccc2c(c1)[nH]c1ccccc12`, the Potency result was “inactive”.
On the same count and under the same terms, then `Cc1ccc2c(c1)C(=O)OC2=O`, with “inactive”.
Regarding `CNC[C@H](O)c1ccc(O)c(O)c1`, the activity change, negative = cytotoxicity is -0.0374% [at 19 µM] (inactive).
Consider `FC(F)(F)C(Cl)Br` (stereo not given), for which the Potency entry was “inactive”.
As to `COCCOCCOCCO`, the Potency entry was “inactive”.
For `CCCCCCCC/C=C\CCCCCCCC(=O)O`, the Potency entry was “inactive”.
Turning to `C=CCOC(=O)C(=C)C`, the Potency result is “inactive”.
As for `C=CN1CCCC1=O`, the Potency result was “inactive”.
On the same count and under the same terms, then `CC1=CC(C)(C)Nc2ccccc21`, with “inactive”; and `CCCCCCCCCCCCCO`, with “inactive”.
With `CCCN1C=CN(C)C1`, the Potency result was “inactive”.
Turning to `CC1(C)O[C@@H]2C[C@H]3[C@@H]4C[C@H](F)C5=CC(=O)C=C[C@]5(C)[C@@]4(F)[C@@H](O)C[C@]3(C)[C@]2(C(=O)CO)O1`, the Potency result was “inactive”.
With `c1ccc2ncccc2c1`, the Potency entry was “inactive”.
For the molecule `CCC(Cc1c(I)cc(I)c(N)c1I)C(=O)O` (stereo not given), the Potency entry is “inactive”.
On the same count and under the same terms, then `OCCNCCO`, with “inactive”.
Take `C1COCCN1`: the Potency entry is “inactive”.
For `NCCS(=O)(=O)O`, the Potency result is “inactive”.
On to `COc1ccc(C(=O)c2ccccc2O)c(O)c1`, for which the Potency entry is “inactive”.
In the case of `CC(=O)Nc1ccc2c(c1)Cc1cc(NC(C)=O)ccc1-2`, the Potency result is “inactive”.
As to `C[C@]12C=CC(=O)C=C1CC[C@H]1[C@@H]3C[C@@H](O)[C@](O)(C(=O)CO)[C@@]3(C)C[C@H](O)[C@@]12F`, the Potency result is “inactive”.
Still for that read-out and setting: then `Cc1ccc(C(C)(C)C)cc1`, with “inactive”.
For `CCC/C=C/C=O`, the Potency result is “inactive”.
On the same count and under the same terms, under `C/C=C/C(=O)N(CC)c1ccccc1C` stands “inactive”; under `Brc1nc2ccccc2s1`, “inactive”; under `[Na+]`, “inactive”.
On the same count and under the same terms, under `CCO[Si](CCCNC(N)=O)(OCC)OCC` stands “inactive”; under `Cc1cccc(Nc2ccccc2C(=O)O)c1C`, “inactive”; under `NC[C@H](O)c1ccc(O)c(O)c1`, “inactive”.
Take `O=[Se](O)O`: the Potency is 24.4 µM (active) and the activity change, negative = cytotoxicity is 2.81% [at 19 µM] (inactive).
For the molecule `NCCOCCO`, the Potency entry is “inactive”.
For the molecule `C=CC(=O)OCCCC`, the Potency result was “inactive”.
Regarding `CCCCCCOCCOCCO`, the Potency entry was “inactive”.
For `CC(=O)Oc1c(C)c(C)c2c(c1C)CC[C@@](C)(CCC[C@H](C)CCC[C@H](C)CCCC(C)C)O2`, the Potency entry was “inactive”.
Same read-out and setting: under `c1ccc2c(c1)ccc1cc3c(ccc4ccccc43)cc12` stands “inactive”.
As for `Nc1ccc(O)c(N)c1`, the Potency is 54.1 µM (active) and 48.6 µM (active).
As for `CCCCCCCCCCCCO`, the Potency result was “inactive”.
In the case of `CC(C)[N+](C)(CCOC(=O)C1c2ccccc2Oc2ccccc21)C(C)C`, the Potency entry is “inactive”.
Same read-out and setting: then `C=CCCCCCCCCCC`, with “inactive”; and `C[N+](C)(C)CCO`, with “inactive”.

Another experiment has as its target Nuclear receptor subfamily 1 group I member 2 (Homo sapiens) (UniProt O75469). The experiment is described as follows: Human pregnane X receptor (PXR) small molecule agonists, qHTS assay (AID 1346982). Further: nearly all actives have a fitted effect of over 35% in size. Further: potency means the concentration at half of the fitted maximal effect. The conditions noted are these: PXR-Luc HepG2, CYP3A4 luciferase reporter, 24 h; series mostly up to 92.4 µM. The procedure, abridged: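 After plating in 5% charcoal-stripped FBS and a 5 hr rest, PXR-Luc HepG2 cells received compounds in DMSO. Following 24 hr at 37 C, ONE-Glo was added and light output read.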
In the case of `c1ccc2c(c1)[nH]c1ccccc12`, the Potency was 47.7 µM (active) and 61.1 µM (active).
Take `Cc1ccc2c(c1)C(=O)OC2=O`: the Potency entry is “inactive”.
For the molecule `CNC[C@H](O)c1ccc(O)c(O)c1`, the Potency result was “inactive”.
`FC(F)(F)C(Cl)Br` (stereo not given): the Potency result is “inactive”.
As for `COCCOCCOCCO`, the Potency result was “inactive”.
In the case of `CCCCCCCC/C=C\CCCCCCCC(=O)O`, the Potency result was “inactive”.
As to `C=CCOC(=O)C(=C)C`, the Potency entry is “inactive”.
As for `C=CN1CCCC1=O`, the Potency entry is “inactive”.
In the case of `CC1=CC(C)(C)Nc2ccccc21`, the Potency was 8.41 µM (active).
On the same count and under the same terms, under `CCCCCCCCCCCCCO` stands “inactive”; under `CCCN1C=CN(C)C1`, “inactive”; under `CC1(C)O[C@@H]2C[C@H]3[C@@H]4C[C@H](F)C5=CC(=O)C=C[C@]5(C)[C@@]4(F)[C@@H](O)C[C@]3(C)[C@]2(C(=O)CO)O1`, 24.3 µM (active) and 8.41 µM (active).
Take `c1ccc2ncccc2c1`: the Potency result is “inactive”.
Regarding `CCC(Cc1c(I)cc(I)c(N)c1I)C(=O)O` (stereo not given), the Potency is 52.8 µM (active).
Take `OCCNCCO`: the Potency is 54.5 µM (active) and inactive.
For `C1COCCN1`, the Potency result is “inactive”.
`CC(=O)Nc1ccc2c(c1)Cc1cc(NC(C)=O)ccc1-2`: the Potency is 17.2 µM (active) and 7.7 µM (active).
Turning to `C[C@]12C=CC(=O)C=C1CC[C@H]1[C@@H]3C[C@@H](O)[C@](O)(C(=O)CO)[C@@]3(C)C[C@H](O)[C@@]12F`, the Potency entry is “inactive”.
For the molecule `Cc1ccc(C(C)(C)C)cc1`, the Potency entry was “inactive”.
For `CCC/C=C/C=O`, the Potency entry is “inactive”.
As for `C/C=C/C(=O)N(CC)c1ccccc1C`, the Potency result was “inactive”.
As to `Brc1nc2ccccc2s1`, the Potency was 60.9 µM (active).
Take `[Na+]`: the Potency result was “inactive”.
With `CCO[Si](CCCNC(N)=O)(OCC)OCC`, the Potency entry is “inactive”.
For the molecule `Cc1cccc(Nc2ccccc2C(=O)O)c1C`, the Potency was 48.6 µM (active) and inactive.
Turning to `NC[C@H](O)c1ccc(O)c(O)c1`, the Potency entry was “inactive”.
On the same count and under the same terms, then `O=[Se](O)O`, with “inactive”; and `NCCOCCO`, with “inactive”; and `C=CC(=O)OCCCC`, with “inactive”.
As for `CC(=O)Oc1c(C)c(C)c2c(c1C)CC[C@@](C)(CCC[C@H](C)CCC[C@H](C)CCCC(C)C)O2`, the Potency entry was “inactive”.
As for `c1ccc2c(c1)ccc1cc3c(ccc4ccccc43)cc12`, the Potency is 3.03 µM (active) and 1.71 µM (active).
On to `Nc1ccc(O)c(N)c1`, for which the Potency entry was “inactive”.
Regarding `CCCCCCCCCCCCO`, the Potency entry is “inactive”.
`CC(C)[N+](C)(CCOC(=O)C1c2ccccc2Oc2ccccc21)C(C)C`: the Potency result was “inactive”.
Consider `C=CCCCCCCCCCC`, for which the Potency result is “inactive”.
Turning to `C[N+](C)(C)CCO`, the Potency entry was “inactive”.

Values taken from PubChem BioAssay (Tox21).
